Rows were chosen to be rich in hits. Some 8.9% of all compounds tested hit in one or more screens of this group.
KB-3-1 cytotox – KB-3-1 parental cell cytotoxicity; KB-3-1 viability, CellTiter-Glo ATP luminescence, 72 h; Potency, µM (doses to about 46.1 µM), most hits filed as cytotoxic; 1.4% of 400,000 active; AID 1347075; also: potency is read from the fitted curve at half-maximal effect; % is scaled to controls: 0 for no effect and ±100 for the full control effect; nearly all actives have a fitted effect of over 60% in size
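Cytotoxicity measured as CellTiter-Glo luminescence after 72 h at 37 C. Compound titrations were pinned onto drug-naive KB-3-1 parental adenocarcinoma cells grown in DMEM with 10% FBS, and normalized data fitted to concentration-response curves.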
MCF10A rerep – induces DNA re-replication in MCF 10a normal breast cells. MCF 10A DNA re-replication, Hoechst nuclear intensity, 48 h. Potency, µM (titrated, usually from 46.1 µM), for the others: at the highest dose activity, positive = re-replication, usual class: activators. 2.9% of 350,000 active. AID 624296; also: potency is read from the fitted curve at half-maximal effect; % of control where 0% means no effect; nearly all actives have a fitted effect of over 50% in size
SW480 rereplic – DNA re-replication induction in SW480 cells | 1.8% of 340,000 active | Potency, µM (highest dose often 46.1 µM), for the others: top-dose re-replication activation, usual class: activators | SW480 DNA re-replication, Hoechst DNA content imaging, 48 h | AID 624297; also: potency is read from the fitted curve at half-maximal effect; % of control where 0% means no effect; nearly all actives have a fitted effect of over 55% in size
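SW480 cells exposed to compounds for 48 hr at 37 C, 5% CO2, then Hoechst-stained 40 min. Nuclear DNA content imaged by fluorescence scanning (405 nm excitation, 500-530 nm emission); re-replication scored as increased high-intensity nuclei.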
D3 antag – antagonists of human D3 dopamine receptor; P35462; D3R cells, DiscoveRx beta-arrestin luminescence, antagonist mode; stronger effect = lower value; max response, negative = inhibition, %; 2.5% of 360,000 active; AID 652054; in the data active = max response below about -50%; inconclusive = no clear call, values can overlap the other calls; also: % is scaled to controls: 0 for no effect and ±100 for the full control effect
Target sequence (P35462 whole entry, looked up): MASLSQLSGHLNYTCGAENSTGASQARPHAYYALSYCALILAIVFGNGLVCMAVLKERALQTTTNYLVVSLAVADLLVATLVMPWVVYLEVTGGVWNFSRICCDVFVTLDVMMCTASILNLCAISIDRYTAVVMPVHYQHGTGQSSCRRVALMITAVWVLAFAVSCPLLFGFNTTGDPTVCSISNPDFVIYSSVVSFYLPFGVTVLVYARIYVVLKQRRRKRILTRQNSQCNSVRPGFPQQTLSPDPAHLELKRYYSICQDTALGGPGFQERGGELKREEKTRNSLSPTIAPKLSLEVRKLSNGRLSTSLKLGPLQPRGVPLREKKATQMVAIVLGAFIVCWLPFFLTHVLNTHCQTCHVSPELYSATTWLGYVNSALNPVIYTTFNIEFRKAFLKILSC
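Cells plated overnight at 1500 cells/well, then exposed to library compounds with dopamine controls for 90 minutes at 37 degrees C. DiscoveRx reagent added for 30–60 minutes at room temperature; luminescence read, quantitative HTS format.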
KB-V1 cytotox – KB-V1 MDR subline cytotoxicity; KB-V1 MDR cells viability, CellTiter-Glo, 72 h; Potency, µM (highest dose often 46.1 µM), hits mostly cytotoxic; 3.4% of 400,000 active; also: potency is read from the fitted curve at half-maximal effect; % is scaled to controls: 0 for no effect and ±100 for the full control effect; nearly all actives have a fitted effect of over 60% in size
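Following 72 h at 37 degrees C with compound, KB-V1 cell viability was read by CellTiter-Glo luminescence, medium being phenol-red-free DMEM plus 10% FBS; concentration-response parameters came from normalized, curve-fitted qHTS data.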
D3 ag – activates the human D3 dopamine receptor; P35462; D3R DiscoveRx beta-arrestin cells, luminescence, 90 min; max activation, %; 0.58% of 410,000 active; AID 652048; in the data active = max activation above about 30%; also: 0% is about no effect
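Agonist-mode cell screen: cells plated at 1500/well and incubated overnight at 37 °C, then exposed to library compounds for 90 min at 37 °C. Detection reagent was added for 30–60 min at room temperature, and luminescence was read.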
The depositor's hits bear a star; i = inactive; ? = inconclusive; . = not tested or not shown; [ ] = remark or other dose. Unless noted, calls follow the shape of the dose curve; as a rule, active = well fitted curve in the direction sought with a large enough effect; inconclusive = small, poorly fitted or top-dose-only effect, or another doubt; inactive = no such curve, though single readings can be large; an effect the other way counts as inactive or inconclusive.

SMILES	KB-3-1 cytotox	MCF10A rerep	SW480 rereplic	D3 antag	KB-V1 cytotox	D3 ag
COc1ccc(C(CNC(=O)CCNS(=O)(=O)c2ccc(Br)cc2)N2CCCC2)cc1 (centres undefined)	i	0%	-10%	-50*	?	-34
Cn1c(=O)c2ccccc2n(CC(=O)NC2CCCCC2)c1=O	i	-7%	-8%	-4	i	-8
O=C(NCc1nc2ccccc2[nH]1)C1=C[C@@H](C2CCCCC2)C[C@@H](OCc2ccc(CO)cc2)O1	?	?	?	79	i	11
CC(=O)c1ccc(N2C(=O)CC(N3CCN(S(=O)(=O)c4cc(C)ccc4C)CC3)C2=O)cc1 (centres undefined)	?	2%	-1%	-4	i	-4
CCOc1ccc(/C=C/c2nc(C#N)c(NCCCN(C)C)o2)cc1	i	6.5µM*	18µM*	0	i	-8
CCc1oc(C(=O)O)cc1COC	i	5%	-2%	15	i	0
COc1ccc(/C=N/Nc2nc(=O)[nH]nc2C)cc1[N+](=O)[O-]	i	-7%	3%	-15	i	-2
CC(=O)Nc1nc2cc3c(cc2s1)OCO3	i	?	-1%	11	i	-2
CCc1nc2ccc(C(=O)NCCc3ccc(OC)cc3OC)cc2nc1CC	i	.	.	.	?	-9
Cc1cc(/C=C2\C(=N)N3C(SCc4ccccc4)=NSC3=NC2=O)c(C)n1Cc1ccccc1	i	11%	-4%	9	i	10
CCCC(=O)Nc1nnc(SCC(=O)Nc2ccc3c(c2)OCCO3)s1	i	6%	-1%	10	i	2
O=C(CNC(=O)c1ccccc1F)NNC(=O)c1ccccc1O	i	1%	-125%	-59*	i	-15
O=C(CCCN1C(=O)/C(=C\c2cccs2)SC1=S)Nc1cc([N+](=O)[O-])ccc1O	i	13%	2%	-90*	i	-19
c1ccc(-c2nc(NCc3cccnc3)c3ccccc3n2)cc1	i	28%	3%	23	i	1
C=CCN1CC(C(=O)N(CCCN(C)C)C(=O)NCC)CC2c3cccc4[nH]cc(c34)CC21 (centres undefined)	.	-1%	-12%	.	.	.
CCOC(=O)c1c(-c2ccc(C)cc2)csc1NC(=O)c1cc(=O)c2cc(C)c(C)cc2o1	i	.	.	.	i	-19
O=C(CSc1ccccc1C(=O)NCc1ccccc1)NC12CC3CC(CC(C3)C1)C2	?	?	?	2	5.8µM*	1
COCC(C)N1C(=O)Cc2c1nc(N)c1c(N)nc(N3CCN(c4ccccc4F)CC3)c(C#N)c21 (centres undefined)	?	12µM*	?	2	?	-2
Cc1cc2nc(C(C)(C)C)c(Cc3ccccc3)n2c(C)c1Br	i	.	.	-97*	i	-21
CCc1cccc(C)c1NC(=S)NCc1ccc2[nH]c(C)cc2c1	i	-1%	13µM*	?	i	-13
COc1ccccc1[C@H]1C(c2ccccc2)=NN(c2ccccc2)[C@@H]1CO	i	1.8µM*	13µM*	37	i	10
CN(C)CCCNc1oc(/C=C/c2ccc(F)cc2)nc1C#N	.	.	.	.	.	-5
C=C1C=C(C(F)F)n2ncc(C(=O)NCCc3ccc(Cl)cc3)c2N1	i	.	.	.	i	.
COc1ccc2[nH]c(=O)c(CN(C(=O)c3cccc(Cl)c3)c3cccc(C)c3)cc2c1	i	.	.	.	i	8
CCN(CC)CCC=C(c1cccs1)c1cccs1	i	?	?	-54*	i	-15
SMILES	KB-3-1 cytotox	MCF10A rerep	SW480 rereplic	D3 antag	KB-V1 cytotox	D3 ag
Cc1cc(C)c(C#N)c(SCCS(=O)(=O)Cc2ccccc2)n1	i	4%	12%	-84*	i	-11
CCN1CCN(CCOc2ccc(Br)cc2C)CC1	i	?	-63%	?	i	-26
N#Cc1ccccc1Oc1ccc(S(=O)(=O)N2CCCCC2)cn1	i	7%	0%	-25	?	-14
CCOc1cc(CN2CCN(S(=O)(=O)c3ccc(C)cc3)CC2)ccc1OC	.	.	.	.	.	-2
COc1cc2c(C#CCCO)c(-c3ccc(C#N)cc3)oc(=O)c2cc1OC	i	6.5µM*	-14%[9.22 µM]	0	i	-16
COc1ccc2cc3cc(C(=O)NCCN4CCc5ccccc5C4)oc3nc2c1	?	?	-4%[9.22 µM]	?	?	-13
COCc1cc(/C=N\NC(=O)Cc2ccc(OC)cc2)ccc1OC	i	-3%	3%	-20	23µM*	-14
CCOc1ccc(-c2cn3c(n2)sc2cc(C(=O)NC(C)C45CC6CC(CC(C6)C4)C5)ccc23)cc1 (centres undefined)	i	.	.	.	i	-8
COC(=O)c1ccccc1NC(=O)Cn1c(-c2nonc2N)nc2ccccc21	0.63µM*	0.16µM*	0.32µM*	-17	?	-12
Cc1cc(Cl)cc(C)c1OCCOCCNCc1ccccc1	i	14%	16%	-80*	?	-9
CSC1=NS(=O)(=O)c2c(C)nn(C)c2S1	i	?	?	-69*	?	-8
O=C(CN1CCCCC1)Nc1ccc(S(=O)(=O)NC2CCCCC2)cc1	i	?	-4%	-51*	i	-8
Cc1ccc(-n2c(COCC(=O)O)nc3cccnc32)cc1	i	.	.	.	i	4
COc1cccc(C(=O)Nc2ccc3c(cc2=O)[C@@H](NC(C)=O)CCc2cc(OC)c(OC)c(OC)c2-3)c1	2.9µM*	5.8µM*	7.3µM*	53	i	12

Screens as filed in PubChem.
